High-throughput results: PubChem BioAssay, Paczesny and Yang Labs, IUPUI and University of Michigan
Many of the other results were omitted from the sample, so hits are more common in it than they were.
ST2 inh: IL1RL1 inhibition; Q01638; AlphaLISA ST2-Fc/biotin-IL-33 interaction, 1 h; inhibition, % for hits at 17 µM; 78,000 compounds, 2.3% hits; AID 1259354; in the data active = inhibition above about 30%
Target sequence (Q01638 whole entry, looked up): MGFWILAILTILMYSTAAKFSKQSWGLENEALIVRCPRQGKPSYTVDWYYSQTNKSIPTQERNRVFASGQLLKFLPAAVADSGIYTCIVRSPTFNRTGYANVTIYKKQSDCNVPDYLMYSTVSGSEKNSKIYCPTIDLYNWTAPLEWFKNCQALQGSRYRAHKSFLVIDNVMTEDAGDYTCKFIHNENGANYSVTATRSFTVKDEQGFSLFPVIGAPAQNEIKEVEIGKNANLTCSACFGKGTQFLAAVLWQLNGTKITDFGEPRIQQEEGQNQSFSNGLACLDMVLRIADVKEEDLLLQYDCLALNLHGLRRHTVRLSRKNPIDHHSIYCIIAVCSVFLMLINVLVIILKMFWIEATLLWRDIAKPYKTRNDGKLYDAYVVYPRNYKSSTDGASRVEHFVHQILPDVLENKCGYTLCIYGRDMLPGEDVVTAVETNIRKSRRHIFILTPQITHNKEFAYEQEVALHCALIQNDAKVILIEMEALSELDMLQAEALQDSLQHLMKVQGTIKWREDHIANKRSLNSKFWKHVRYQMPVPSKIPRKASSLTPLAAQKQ
Large screens that a line does not name were inactive.

O=C(Nc1cccc(S(=O)(=O)c2cccc(NC(=O)c3ccco3)c2)c1)c1ccco1	none
Cc1ccc2c(c1)c1c(n2CCN2C(=O)c3ccccc3C2=O)C(=O)CCC1	none
COc1ccc(C(=O)O)cc1N1C(=O)C2C3C=CC(C3)C2C1=O (stereo not given)	none
C=CCc1c(C)nc2nc(SCC(=O)Nc3ccccc3Cl)nn2c1C	none
Cc1nc2c(c(=O)n1C)CCN(C(=O)C1CCOC(C)(C)C1)CC2 (stereo not given)	ST2 inh 31%
O=C(ON1C(=O)c2ccccc2C1=O)c1ccc([N+](=O)[O-])cc1	none
O=C(O)c1cccc2c1NC(c1ccc(F)cc1)C1CC=CC21 (stereo not given)	ST2 inh 50%
Cc1ccccc1C1=N/C(=C\c2ccco2)C(=O)O1	ST2 inh 44%
O=[N+]([O-])c1ccc(N2CCN(c3ccccc3)CC2)c(S(=O)(=O)N2CCCCC2)c1	ST2 inh 50%
COc1ccc(-c2cc(CNC3CCSCC3)on2)cc1	none
O=C1N=C(N2CCOCC2)S/C1=C/c1ccc(Cl)cc1	none
CNC(=O)CN(C1CCCCC1)S(=O)(=O)c1ccccc1	none
CCC(=O)c1ccccc1NC(=O)c1ccccc1Br	none
CCc1cccc(NC2c3ccccc3C(=O)N2Cc2ccccc2)c1 (stereo not given)	none
COc1ccc2cc3cc(C(=O)Nc4ccc(F)cc4F)oc3nc2c1	none
O=C(c1ccco1)N1CCN(C(=O)c2cccn3c(=O)c4c5c(sc4nc23)CCCC5)CC1	none
COc1ccc(NC(=O)Cn2c(=O)[nH]c3ccsc3c2=O)cc1	none
O=C1CC(Nc2ccccc2)C(=O)N1c1ccc(Br)cc1 (stereo not given)	none
COc1ccc(S(=O)(=O)N2CC3[C@H]4C=C[C@H](C4)[C@H]3C2)cc1 (stereo not given in full)	none
N#C/C(=C\c1cccs1)c1nc(-c2ccc(Cl)c(Cl)c2)cs1	none
O=C(Nc1ccc(Oc2ccc(Cl)cc2)cc1)c1ccccc1[N+](=O)[O-]	none
Cc1cccc(N=Cc2nc(-c3ccc(Cl)cc3)oc2O)n1	none
CCOC(=O)c1ccc2c(c1)N(Cc1ccccc1)C(=O)CS2	none
O=[N+]([O-])c1ccc(Nc2nc(N3CCOCC3)nc(N3CCOCC3)n2)cc1	none
CCN(CC)C(=O)[C@@H](C)C1CC[C@@]2(C)CC[C@H](NC(=O)c3ccncc3)[C@@H](C)[C@@H]2[C@H]1O (stereo not given in full)	ST2 inh 49%
COc1ccc(NC(=O)c2oc3ccccc3c2NC(=O)c2ccc3c(c2)OCO3)c(OC)c1	none
COc1cc(/C=C2\C=C(c3ccc(Cl)cc3)OC2=O)cc(Br)c1OC	none
Cc1ccc2[nH]c3c(c2c1)CN(Cc1ccccc1)CC3	none
CCOC(=O)c1cccnc1-c1cc(OC)ccc1F	none
COC(=O)c1cccc(NC(=S)N[C@H]2CO[C@H]3[C@@H]2OC[C@H]3OC(=O)Nc2ccc(C(C)C)cc2)c1	ST2 inh 68%
CCOc1ccc(N2C(=O)CC(N3CCN(c4ccc(F)cc4)CC3)C2=O)cc1 (stereo not given)	none
O=S(=O)(NCc1nc2cccnc2n1Cc1ccc(Cl)cc1)c1ccccc1	none
COc1ccc([C@H]2OC[C@H]3[C@@H]2CO[C@@H]3c2ccc(OC)c(OC)c2)cc1OC	none
CC(Cn1cccn1)NC(=O)CCC(=O)Nc1ccc(F)c(Cl)c1 (stereo not given)	none
COc1ccc(NC(=O)c2oc3ccccc3c2NC(=O)C(C)Oc2ccccc2)c(OC)c1 (stereo not given)	none
COc1ccccc1Cc1nc(-c2cccc([N+](=O)[O-])c2)no1	ST2 inh 32%
CCOc1ccc(-n2c(C)nc3c(cnn3-c3ccc(F)cc3)c2=O)cc1	none
Cc1ccc(Nc2cc(C)nc(Nc3ccc(NC(=O)c4ccc(C(C)(C)C)cc4)cc3)n2)cc1	none
COc1cc(C2CC(c3ccccc3O)=NN2)ccc1O (stereo not given)	ST2 inh 32%
CCSc1nc2c(c(=O)[nH]1)C(c1cccs1)C1=C(CCCC1=O)N2 (stereo not given)	none
O=C(O)CN1C(=O)c2ccc(Br)cc2C1=O	none
O=C(CCCN1C(=O)S/C(=C\C=C\c2ccccc2)C1=O)Nc1ccc(C(=O)O)cc1	ST2 inh 32%
CCOc1c(N2CCCCC2C)c(=O)c1=O (stereo not given)	none
COc1cc(CN2CCN(c3ccccc3C)CC2)c([N+](=O)[O-])cc1OC	none
O=C1NC(=O)N(c2cccc(F)c2)C(=O)/C1=C/c1cccn1-c1ccccc1	none
Cc1ccc(-c2nc(S(=O)(=O)c3ccc(C)cc3)c(N3CCOCC3)o2)cc1	none
CCCOc1ccc(-c2nc3s/c(=C\c4ccc(OC)c(OC)c4)c(=O)n3n2)cc1	none
CCOc1ccc(C2CC(c3ccc(C)cc3)n3ncnc3N2)cc1 (stereo not given)	none
CCc1cc(CC)c(CO)c(CC)c1CO	none
O=C1CC(Nc2ccc(Br)cc2)C(=O)N1c1cccc(Cl)c1 (stereo not given)	ST2 inh 32.0%
CC(C)(C)c1ccccc1OCC(=O)Nc1cccc(C(F)(F)F)c1	none
O=S(=O)(Nc1ccccc1Cl)c1ccc(Br)s1	none
NCC(=O)Nc1ccccc1-c1csc2ccccc12	none
